KinaseGlo FLuc: blocks Kinase-Glo luciferase, a counter-screen artifact; Kinase-Glo luciferase, ATP luminescence, 8 min; Potency, µM (top dose mostly 38.3 µM), inactives show at the top dose activity change, negative = inhibition, usual class: inhibitors; hit rate 0.28% among 200,000; Q27757; note: % is set by controls: 0 for no effect and ±100 for the full control effect; nearly all actives have a fitted effect of over 60% in size
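Compounds were added to a substrate mix at pH 7.2 (50 mM imidazole, 10 uM ATP, within the enzyme's linear range), followed by Kinase-Glo detection reagent; luminescence was measured after 8 minutes at ambient temperature.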
SMN2 splice up: enhancers of SMN2 splice variant expression; HEK293 SMN2-luciferase splicing reporter, luminescence, 30-36 h; Potency, µM (titrated, usually from 46.1 µM), without a hit: at the highest dose activity change, positive = activation, usual class: activators; hit rate 2.8% among 210,000; note: % of control where 0% means no effect; nearly all actives have a fitted effect of over 55% in size
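HEK293 cells carry an SMN2 […]–luciferase reporter in which exon 7 inclusion puts luciferase in frame. Cells were plated 10-12 h before compound addition, then incubated 30-36 h at 37C. ONE-Glo luminescence was read; sodium butyrate at 4.5 mM final served as control.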
ELG1 genotox: genotoxicity induction in ELG1-luciferase HEK293T cells | HEK293T ELG1-luciferase reporter, luminescence, 16 h | Potency, µM (highest dose often 46 µM), for the others: top-dose activity change, positive = activation, actives largely listed as activators | hit rate 1.3% among 330,000; note: % of control where 0% means no effect; nearly all actives have a fitted effect of over 60% in size
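Luminescence read-out: rising ELG1-luciferase signal, reflecting elevated ELG1 protein under genetic stress, flags genotoxic compounds. Cells were treated for 16 hr at 37 °C before ONE-Glo detection.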
Rab9 prom act: activates the Rab9 promoter; Huh7 Rab9 promoter-luciferase reporter, luminescence, 24 h; Potency, µM (highest dose often 9.22 µM), inactives show top-dose activation, negative = inhibition, usual class: activators; hit rate 2.8% among 320,000; note: % of control where 0% means no effect; nearly all actives have a fitted effect of over 60% in size
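Huh7 cells stably carrying Rab9 promoter–luciferase reporter, plated 1500 cells/well, compound added after 2 h and incubated 24 h at 37 °C; luciferase luminescence then read after 10 min with detection reagent.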
FLuc counter: counter-screen for miR-21 project: firefly luciferase inhibitors or activators; P08659; purified FLuc, Km substrates, luminescence inhibition; Potency, µM (titrated, usually from 57.5 µM), inactives show top-dose activity change, negative = inhibition, hits mostly inhibitors; hit rate 6.9% among 360,000; AID 588342;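 note: plate controls were vehicle for no effect and reference inhibitor for full effect; nearly all actives have a fitted effect of over 55% in size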
Target sequence (P08659 whole entry, looked up): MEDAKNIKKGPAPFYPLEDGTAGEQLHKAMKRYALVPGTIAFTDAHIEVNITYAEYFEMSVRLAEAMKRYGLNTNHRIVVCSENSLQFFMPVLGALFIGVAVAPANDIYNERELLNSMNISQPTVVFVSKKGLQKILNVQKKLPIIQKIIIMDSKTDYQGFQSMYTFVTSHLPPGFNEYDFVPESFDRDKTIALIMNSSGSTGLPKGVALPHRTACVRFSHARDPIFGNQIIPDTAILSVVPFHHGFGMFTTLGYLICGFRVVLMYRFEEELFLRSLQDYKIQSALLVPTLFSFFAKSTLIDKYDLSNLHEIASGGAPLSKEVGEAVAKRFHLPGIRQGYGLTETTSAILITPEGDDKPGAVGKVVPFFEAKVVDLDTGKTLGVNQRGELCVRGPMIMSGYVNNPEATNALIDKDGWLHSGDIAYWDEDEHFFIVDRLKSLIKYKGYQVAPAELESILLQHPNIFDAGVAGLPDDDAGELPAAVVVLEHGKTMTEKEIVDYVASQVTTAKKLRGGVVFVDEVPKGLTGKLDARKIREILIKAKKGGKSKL
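Biochemical qHTS of compounds, final roughly 60 µM downward over six points, against 10 nM purified firefly luciferase using Km concentrations of substrates (10 uM D-luciferin, 10 uM ATP) in Tris acetate pH 7.5 buffer; luminescence output.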
NPC1 promoter act: activates the NPC1 promoter. Huh7 NPC1 promoter luciferase reporter, 24 h. Potency, µM (titrated, usually from 9.22 µM), for the others: at the highest dose activation, actives largely listed as activators. hit rate 2.4% among 320,000. AID 485313; note: % of control where 0% means no effect; nearly all actives have a fitted effect of over 60% in size
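Huh7 reporter cells (NPC1 promoter driving luciferase) are dosed with compound for 24 h at 37 °C, 5% CO2; luciferase detection reagent is then added and luminescence measured after 10 min at ambient temperature.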
The depositor's hits bear a star; ? = inconclusive; . = no result shown; [ ] = dose if it differs, or a comment. In the library only some 7.3% were active in any assay of this set; here they are far more common. Calls come from the whole dose curve; as a rule, active = well fitted curve in the direction sought with a large enough effect; inconclusive = small, poorly fitted or top-dose-only effect, or another doubt; inactive = no such curve, though single readings can be large; an effect the other way counts as inactive or inconclusive. Potency is the fitted concentration of half-maximal effect.

SMILES | KinaseGlo FLuc | SMN2 splice up | ELG1 genotox | Rab9 prom act | FLuc counter | NPC1 promoter act
O=C(NCCC1=CCCCC1)c1ccc(Br)o1 | 0% | 29% | 16µM* | 25% | ? | 26%
O=C(/C=C/c1ccccc1)Nc1ccc(N2CCCCC2)cc1 | -3% | ? | ? | 4µM* | ? | ?
CC1CCN(C(=O)CSc2nc3ccccc3s2)CC1 | 14% | ? | 12µM* | 2.8µM* | 12µM* | 2.8µM*
Cc1ccc(OCCN2C(=O)C(=O)c3cc(C)ccc32)cc1 | 0% | -36% | ? | -12% | 15µM* | -11%
COC(=O)/C=C/COc1ccccc1[N+](=O)[O-] | -3% | 9% | 15% | ? | 21µM* | 24%
Cc1ccccc1NC(=O)N1c2ccccc2CC1C (stereo unspecified) | 3% | 20% | 2% | -9% | ? | 1%
CN(C)CCCOC(=O)c1sc2ccccc2c1Cl | -2% | . | 4% | 0% | 24µM* | -8%
CN(C)c1ccc(Nc2nc(-c3cccnc3)cs2)cc1 | -16% | 16µM* | 1.5µM* | 0.89µM* | 0.43µM* | 3.5µM*
COc1ccc(/C=C/C(=O)Nc2nc3n(n2)C(c2ccc(F)cc2)C=C(c2ccccc2)N3)cc1 (stereo unspecified) | . | . | . | . | -10% | .
O=C(Nc1ccccc1C(F)(F)F)N1CCOc2ccc(Cl)cc21 | . | . | . | . | -11% | .
Cc1nc2cc(NC(=O)Nc3ccc(Br)cc3)ccc2o1 | -1% | 11µM* | ? | 0.5µM* | 2.4µM* | 1.8µM*
Cc1cccc(NC(=O)Nc2cnccn2)c1 | -5% | 12% | 0% | -9% | ? | 0%
CN(C(=O)CSc1ncnc2sccc12)C1CCS(=O)(=O)C1 (stereo unspecified) | . | . | 0% | -2% | 4% | -1%
COc1ccc(C(=O)Nc2ccc(C3(C#N)CCCC3)cc2)cc1 | -1% | -1% | 0% | 21% | 4.8µM* | 14%
CN1CCOc2ccc(S(=O)(=O)N3CCN(S(=O)(=O)c4c(F)cccc4F)CC3)cc21 | . | . | . | ? | 21µM* | ?
Cc1oc(-c2ccccc2)nc1CSc1nnc(C)n2c1cc1sccc12 | . | . | . | . | -9% | .
O=C1/C(=C/c2cccc([N+](=O)[O-])c2)Oc2cc(O)ccc21 | . | . | 0% | 3% | ? | 13%
COc1cc(Cl)c(NC(=O)c2cc(S(=O)(=O)N3CCCCC3)c[nH]2)c(OC)c1 | . | . | . | . | -9% | .
O=C(/C=C/c1ccc(Br)cc1)c1ccc(NC(=O)c2ccco2)cc1 | -1% | 3% | 1% | 11% | ? | 1%
CCn1c(CSc2nc3ccccc3n2C)nc2ccccc21 | 0% | -17% | -1% | -6% | -4% | -2%
NCC(O)COc1cccc2ccccc12 (stereo unspecified) | . | -8% | . | . | . | .
COc1cc(C(=O)Nc2ccc3c(c2)C(=O)c2ccccc2C3=O)cc(OC)c1OC | -1% | 5%[1.84 µM] | 0% | -2% | 1% | -4%
C/C(=N\NC(=O)c1ccc2c(c1)OCO2)c1ccc2c(c1)OCO2 | -3% | 16µM* | 10% | 3.5µM* | 13µM* | ?
Cc1csc(NC(=O)c2cnccn2)n1 | ? | 0% | ? | ? | ? | ?
O=C(Nc1ccc(OC(F)F)c(Cl)c1)c1ccccn1 | -14% | 11µM* | 2.3µM* | 0.63µM* | 3.4µM* | 1µM*
SMILES | KinaseGlo FLuc | SMN2 splice up | ELG1 genotox | Rab9 prom act | FLuc counter | NPC1 promoter act
COc1ccc(Nc2cc(O)c3ncccc3c2)cc1 | . | . | . | -43% | ? | -40%
CCCCOC(=O)c1ccc(N)cc1 | -3% | 28% | ? | 15% | ? | 21%
COc1ccc(-c2noc(-c3ccc(Br)o3)n2)cc1 | . | . | ? | 2µM* | 2.4µM* | 3.2µM*
COc1ccc(C(CNC(=O)c2oc3ccccc3c2C)N2CCCC2)cc1 (stereo unspecified) | . | . | -1% | -9% | 21µM* | -3%
CCCCc1nc2cc(C(=O)N3CCCC(OCCC)C3)ccc2o1 (stereo unspecified) | . | . | ? | ? | 17µM* | ?
O=C(NCCc1c[nH]c2ccccc12)c1cnc2sccn2c1=O | -3% | 14µM* | 8.2µM* | 4.5µM* | 15µM* | 3.5µM*
CN(C)CCCNC(=O)c1ccc(Cc2nc3ccccc3[nH]2)cc1 | -1% | . | . | . | . | .
Cc1ccc(/C=N/Nc2ccc3ccccc3n2)o1 | ? | 1.1µM* | ? | 0.13µM* | 0.48µM* | 0.71µM*
O=S(=O)(CCSc1ccccn1)c1nc2ccccc2s1 | 2% | 11µM* | -10% | -4% | 3% | -1%
CCCn1ccc2c(OCC(=O)NCc3ccccc3Cl)cccc2c1=O | . | . | . | . | -6% | .
CSCc1nc2sc(C(=O)Nc3nc(C)cs3)c(C)c2c(=O)[nH]1 | -6% | 11µM* | 16% | 3.2µM* | ? | ?
O=c1c2c3c(sc2nc2n1CCCS2)CCCC3 | -6% | 7% | 26% | ? | 19µM* | ?
Cc1ccc(/C=N/NC(=O)c2ccoc2C)o1 | ? | ? | 16% | ? | ? | 29%
CCN(Cc1ccccc1)c1ncnc2c1nnn2C | . | . | . | . | -8% | .
Cc1csc(NC(=O)c2ccc3nc[nH]c3c2)n1 | . | . | 11% | 0.5µM* | 4.3µM* | ?
CC(=O)Nc1c(C)nn(-c2ccccc2)c1N1CCC(C(=O)NCc2ccc(Cl)cc2)CC1 | . | . | . | . | 3% | .
Cc1cc(C)c2c(N)c(C(=O)N/N=C/c3ccccc3)sc2n1 | . | . | ? | 1.8µM* | 3.4µM* | 1.8µM*
CCc1ccccc1O | . | -7% | . | . | . | .
COc1ccc(CNc2nc(NCc3ccc(OC)c(OC)c3)n(C(=O)c3cccs3)n2)cc1OC | -1% | -2% | -3% | -1% | 11µM* | -3%
Cc1ccc(OCC(=O)Nc2ccc(OCc3cc(=O)n4cccc(C)c4n3)cc2)cc1C | . | . | . | . | -2% | .
Cc1cc(C)cc(N2Cc3ccccc3C2)c1 | 1% | 4% | 13% | 4% | -4% | 0%
